{"source": "PubChem BioAssay AID602376", "about": "(Johns Hopkins Ion Channel Center, 2012)", "note": "Entries with a potency or affinity are not part of this list. Inconclusive results are not listed. Values without a mark were called inactive.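 Rule for the calls: active = raises choline transporter activity at one or more tested doses and gives a fitted dose-response curve; inconclusive = no clear call, values can overlap the other calls; inactive = no choline transporter activation at any dose, or no curve.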", "data": [{"target": "High affinity choline transporter 1 (Homo sapiens) (UniProt Q9GZV3)", "sequence (Q9GZV3 whole entry, looked up)": "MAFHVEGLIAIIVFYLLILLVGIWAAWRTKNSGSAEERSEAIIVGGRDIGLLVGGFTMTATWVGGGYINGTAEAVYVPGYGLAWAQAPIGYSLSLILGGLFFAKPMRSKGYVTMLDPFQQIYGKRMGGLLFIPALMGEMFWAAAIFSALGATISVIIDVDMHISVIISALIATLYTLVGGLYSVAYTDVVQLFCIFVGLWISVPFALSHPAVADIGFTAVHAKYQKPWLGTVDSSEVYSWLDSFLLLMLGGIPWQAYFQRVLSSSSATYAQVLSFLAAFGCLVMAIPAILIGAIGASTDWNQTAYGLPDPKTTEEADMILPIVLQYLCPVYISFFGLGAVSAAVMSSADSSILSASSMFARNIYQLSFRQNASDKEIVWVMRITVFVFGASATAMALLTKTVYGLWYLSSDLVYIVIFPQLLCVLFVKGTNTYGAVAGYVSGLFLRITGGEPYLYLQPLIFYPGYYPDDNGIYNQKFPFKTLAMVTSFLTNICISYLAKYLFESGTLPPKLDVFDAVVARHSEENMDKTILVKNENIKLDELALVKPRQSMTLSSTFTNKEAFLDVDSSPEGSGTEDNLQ", "experiment": "human choline transporter potentiators, potency – cell-based, 10-point CRC, membrane potential dye, dose response (AID 602376)", "details": "HEK293-CHT, choline-induced membrane potential dye, cells express CHT LV-AA mutant; series mostly up to 67 µM; percent activation: at the top concentration", "units": {"percent activation": "%"}, "values": [{"molecule": "O=C(COC(=O)c1c2c(nc3ccccc13)CCCCC2)NCc1ccc2c(c1)OCO2", "percent activation": 66.1}, {"molecule": "COc1ccc(-c2c3c(=O)n(C)c(=O)n(C)c3cn2C2CCCCC2)cc1", "percent activation": 45.3}, {"molecule": "COc1ccc(-c2c(-c3cc(OC)c(OC)c(OC)c3)noc2C)cn1", "percent activation": 94.6}, {"molecule": "CCc1ccc(NC(=O)CSc2nc3ccccc3c(=O)n2CCCN2CCC(C)CC2)cc1", "percent activation": 36.5}, {"molecule": "CCOc1cc(-c2sc(Nc3cc(C)ccc3OC)n[n+]2-c2ccccc2)ccc1OC", "percent activation": 77.7}, {"molecule": "CC(C)CCNC(=O)/C=C/c1ccc(Br)cc1", "percent activation": 53}, {"molecule": "CCOC(=O)C1(CCc2ccccc2)CCN(Cc2cc(OC)c(OC)cc2OC)CC1", "percent activation": 86.5}, {"molecule": "CC(C)CCC(CCNCc1ccccn1)c1ccc(Cl)cc1", "note": "(stereo not given)", "percent activation": 192}, {"molecule": "CCCCn1c(=N)n(CC(O)COc2ccccc2)c2ccccc21", "note": "(stereo not given)", "percent activation": 130}, {"molecule": "COc1ccc(NC(=O)C(c2ccccc2)N2CCN(c3ccccn3)CC2)cc1Cl", "note": "(stereo not given)", "percent activation": 49.1}, {"molecule": "COC(=O)C1=C(C)N(Cc2ccccc2)C(=NCc2ccc(OC)cc2)N[C@H]1c1cccc(F)c1", "percent activation": 86}, {"molecule": "CCc1ccc(C(O)(CNCc2ccccc2)c2ccccc2)cc1", "note": "(stereo not given)", "percent activation": 153}, {"molecule": "COC(=O)C1=C(C)N(Cc2ccccc2)C(=NCC(C)C)N[C@H]1c1ccccc1", "percent activation": 156}, {"molecule": "CC(Sc1nnc(-c2ccc(Cl)cc2Cl)n1Cc1ccccc1)C(=O)Nc1nccs1", "note": "(stereo not given)", "percent activation": 59.2}, {"molecule": "COc1ccc(-c2csc3nc(C)nc(N4CCCCC4)c23)cc1OC", "percent activation": 54.9}, {"molecule": "N#Cc1c(N)oc(-c2ccco2)c1-c1ccco1", "percent activation": 29.4}, {"molecule": "CCCC12CN(C(=O)c3ccc([N+](=O)[O-])cc3)CC(C)(CN(C(=O)c3ccc([N+](=O)[O-])cc3)C1)C2=O", "percent activation": 97.7}, {"molecule": "CC(C)CN(C(=O)CSc1nnc(-c2cccs2)n1N)c1c(N)n(Cc2ccccc2)c(=O)[nH]c1=O", "percent activation": 69.9}, {"molecule": "CCc1ccc(CN(C)C(=O)CCc2nc3ccccc3n(-c3ccc(OC)cc3)c2=O)cc1", "percent activation": 88.1}, {"molecule": "CCC(C)c1ccccc1N1CC(C(=O)Nc2ccccc2N2CCCC2)CC1=O", "note": "(stereo not given)", "percent activation": 56.3}, {"molecule": "Cc1cccc2c(=O)cc(C)n(CC(=O)N3CCOCC3)c12", "percent activation": -3.24}, {"molecule": "CCC(=O)N(CCC(c1ccc(C)cc1)c1ccco1)Cc1ccco1", "note": "(stereo not given)", "percent activation": 76.7}, {"molecule": "Cc1cc(N2CCN(Cc3cn(C)nc3-c3ccccc3F)CC2)cc(C)n1", "percent activation": 11.6}, {"molecule": "Cn1c(=O)c2c(nc(CN3CCCCC3)n2CCc2ccccc2)n(C)c1=O", "percent activation": 46.7}, {"molecule": "CCC(=O)N1CCN(c2ccccc2NC(=O)c2ccc([N+](=O)[O-])o2)CC1", "percent activation": 72}, {"molecule": "Cc1ccccc1OCc1n(CC(=O)OC2CC(C)CCC2C(C)C)c2ccccc2[n+]1C", "note": "(stereo not given)", "percent activation": 202}, {"molecule": "CCOC(=O)c1c(C)n(-c2ccccc2)c2ccc(OCCN(C)C)cc12", "percent activation": 34.4}, {"molecule": "Cc1ccccc1SCC(=O)Nc1cc(C(F)(F)F)ccc1N1CCOCC1", "percent activation": 68.4}, {"molecule": "COc1ccc(Br)cc1CN(C)C(=O)c1ccccc1OCc1c(C)noc1C", "percent activation": 92.1}, {"molecule": "CCCC(=O)N1c2ccccc2C(=C2SC(C(=O)OC)=C(C(=O)OC)S2)C(=S)C1(C)C", "percent activation": 43.5}, {"molecule": "CCCCn1c(N)c(N(CCC(C)C)C(=O)c2ccc(COc3ccccc3)o2)c(=O)[nH]c1=O", "percent activation": 58.5}, {"molecule": "CCC(C)(C)C1CCc2nc3ccccc3c(C(=O)OC(C)C(=O)Nc3c(C)n(C)n(-c4ccccc4)c3=O)c2C1", "note": "(stereo not given)", "percent activation": 61.3}, {"molecule": "O=C1CCN(Cc2ccccc2)CCN1[C@H](COc1ccccc1)Cc1ccccc1", "percent activation": 68.6}, {"molecule": "O=C(NCC(c1ccco1)N1CCCC1)c1ccccc1Sc1ccc(C(F)(F)F)cc1[N+](=O)[O-]", "note": "(stereo not given)", "percent activation": 51.3}, {"molecule": "COc1ccc(C(C)=O)cc1CSc1nc2ccccc2c(=O)n1-c1ccccc1C", "percent activation": 82.6}, {"molecule": "COc1ccc(CN2CCC(N(CCc3ccccc3)Cc3ccccc3)CC2)c(OC)c1", "percent activation": 97.6}, {"molecule": "Clc1ccc(CN2C3=NCCN3c3ccccc32)cc1Cl", "percent activation": 76.6}, {"molecule": "COc1ccccc1C1CC(c2ccc(Cl)cc2)Nc2ncnn21", "note": "(stereo not given)", "percent activation": 65.7}, {"molecule": "CC(C)CCOC(=O)/C(=C/c1ccco1)NC(=O)/C=C/c1ccccc1", "percent activation": 37.4}, {"molecule": "Cc1nnc(N2CCC(C(=O)N3CCCCC3)CC2)c2nn(-c3ccc(Cl)cc3)c(C)c12", "percent activation": 24.8}]}]}
